ROS inducer: cancer cell ROS induction | actives 2% (n = 46,000) | AID 624156 | ROS induction (% of piperlongumine), % at 10 µM | U2OS ROS induction, H2DCF-DA fluorescence; in the data active = ROS induction above about 79%, passing the limit was not always enough;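 note: 0% = DMSO vehicle median and 100% = reference compound median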
* hit, by the source's call. The full list was thinned out, with hits kept by preference.

For Cc1noc(C)c1NC(=O)N(C)C[C@H]1Oc2ccc(NS(C)(=O)=O)cc2CC(=O)N([C@H](C)CO)C[C@H]1C the results were ROS inducer 5.
For CNC[C@@H]1Oc2c(NC(=O)Nc3cccc4ccccc34)cccc2C(=O)N([C@@H](C)CO)C[C@H]1C the results were ROS inducer -3.
C[C@H](CO)N1C[C@H](C)[C@@H](CN(C)S(=O)(=O)c2ccc(Oc3ccccc3)nc2)OCc2cnnn2CCCC1=O was read as ROS inducer 2.
C[C@@H]1CN([C@@H](C)CO)C(=O)c2cc(NS(=O)(=O)c3ccc(F)cc3)ccc2O[C@H]1CN(C)Cc1ccc(C(=O)O)cc1 was read as ROS inducer -16.
For Cc1c(C(=O)Nc2ccccc2Br)oc2ccc(S(=O)(=O)N3CCCC3)cc12 the results were ROS inducer -5.
For C[C@@H]1CN([C@@H](C)CO)C(=O)c2cc(NC(=O)CCCCCC(=O)Nc3ccccc3N)ccc2O[C@H]1CN(C)C the results were ROS inducer 2.
Cc1ccc(S[C@]2(C(=O)NC(C)C)CC(=O)N(C3CCCCC3)[C@@H]2c2ccc(CO)cc2I)cc1 was read as ROS inducer 201*.
`CC(C)NC(=O)N(C)C[C@H]1Oc2c(NC(=O)Nc3ccc4c(c3)OCO4)cccc2C(=O)N([C@@H](C)CO)C[C@H]1C` gave ROS inducer 90*.
Cc1cccc(C2Nc3ccccc3C(=O)N2CCc2ccccc2)n1 (centres undefined) was read as ROS inducer 10.
COc1ccc(C2=NN(S(C)(=O)=O)C(c3ccccc3OC)C2)cc1 (centres undefined) was read as ROS inducer 164*.
`C[C@@H]1CN([C@H](C)CO)C(=O)Cc2cc(NC(=O)Nc3cccc4ccccc34)ccc2O[C@H]1CN(C)Cc1ccccc1` gave ROS inducer -2.
CC(C)(C)C1CC=C2[C@H](C1)[C@@H](c1ccsc1)C(C#N)=C(N)C2(C#N)C#N (some centres undefined) was read as ROS inducer 25.
`C[C@H]1CN([C@@H](C)CO)C(=O)c2cc(NC(=O)NC3CCCCC3)ccc2O[C@H]1CN(C)S(=O)(=O)c1ccc(F)cc1` gave ROS inducer -7.
O=C(C[n+]1ccc(/C=N/O)cc1)NC1CCCCC1 was read as ROS inducer -9.
CCc1ccc(NS(=O)(=O)c2ccc3c(c2)OCCN3C(C)=O)cc1 was read as ROS inducer -10.
`C[C@@H]1CN([C@@H](C)CO)C(=O)c2cc(N(C)C)ccc2O[C@@H]1CN(C)S(=O)(=O)c1cccs1` gave ROS inducer -1.
Screening C=CC[C@@]12N=C(c3ccc(OCCCO)cc3)O[C@@H]1c1ccccc1CN(CCS(=O)(=O)c1ccccc1)C2=O returned ROS inducer 60.
Screening CCc1ccc(NC(=O)Cn2cc(S(=O)(=O)c3ccccc3)c(=O)c3ccccc32)cc1 returned ROS inducer 35.
For COc1ccc(S(=O)(=O)N(C)C[C@@H]2Oc3ccc(NC(=O)CCCCCC(=O)Nc4ccccc4N)cc3C(=O)N([C@@H](C)CO)C[C@H]2C)cc1 the results were ROS inducer 9.
C[C@@H]1CN([C@H](C)CO)C(=O)c2cccc(NS(=O)(=O)c3cn(C)cn3)c2O[C@H]1CN(C)Cc1ccc(Cl)c(Cl)c1 was read as ROS inducer -9.
Screening CN(/N=C/c1ccccc1)C1=NS(=O)(=O)c2ccccc21 returned ROS inducer 96*.
For CC(C)(Oc1ccc(Cl)cc1)C(=O)Nc1ccccc1-c1nc2ccccc2s1 the results were ROS inducer 0.
Screening CCOC(=O)c1c(C)oc2ccc(OCC(=O)c3ccc(Br)cc3)cc12 returned ROS inducer -5.
Screening Cc1ccc(-c2nnc3c4ccccc4c(C)nn23)cc1S(=O)(=O)NC(C)c1ccccc1 (centres undefined) returned ROS inducer -4.
COC(=O)c1cc(OC)c(OC)cc1NC(=O)COc1ccc2ccccc2c1Br was read as ROS inducer 19.
For C[C@@H]1CN([C@H](C)CO)C(=O)c2cc(NC(=O)Nc3ccc4c(c3)OCO4)ccc2O[C@H]1CN(C)Cc1ccc(C(F)(F)F)cc1 the results were ROS inducer 119*.
Screening C[C@H](CO)N1C[C@H](C)[C@@H](CN(C)Cc2ccc(Oc3ccccc3)cc2)Oc2c(NC(=O)c3cnccn3)cccc2C1=O returned ROS inducer 134*.
CCOC(=O)CSc1sc(C(=O)OCC)c2c1S(=O)(=O)N(C)c1ccccc1-2 was read as ROS inducer 112*.
C[C@@H]1CN([C@@H](C)CO)C(=O)Cc2cc(NS(=O)(=O)c3ccc(F)cc3)ccc2O[C@@H]1CN(C)Cc1ccc(C(F)(F)F)cc1 was read as ROS inducer 28.
Screening CC(=O)OCCCNC(=O)c1cc2ccccc2oc1=O returned ROS inducer 3.
For Cc1ccc(NC(=O)CSc2nnc(-c3cccs3)n2C)cc1Cl the results were ROS inducer -19.
For C[C@H]1CN([C@@H](C)CO)C(=O)c2cc(NC(=O)CCN3CCOCC3)ccc2O[C@@H]1CN(C)S(=O)(=O)c1ccccc1 the results were ROS inducer -5.
`C[C@@H]1O[C@@H](O[C@H]2[C@@H]3C=CO[C@@H](O[C@@H]4O[C@H](CO)[C@@H](O)[C@H](O)[C@H]4O)[C@@H]3[C@@]3(CO)O[C@@H]23)[C@H](O)[C@H](OC(=O)/C=C/c2ccccc2)[C@H]1O` gave ROS inducer 11.
C[C@@H]1CCCCO[C@@H](CN(C)C(=O)Nc2ccccc2)[C@@H](C)CN([C@H](C)CO)C(=O)c2cc(NC(=O)Cc3ccccc3)ccc2O1 was read as ROS inducer 3.
`C[C@@H]1CN([C@@H](C)CO)C(=O)c2cc(NS(=O)(=O)c3ccc(F)cc3)ccc2O[C@@H]1CN(C)Cc1ccc(Cl)c(Cl)c1` gave ROS inducer 55.
For Cc1cc(I)cc(C)c1NC(=O)CSc1n[nH]c(-c2ccc(Cl)cc2)n1 the results were ROS inducer -1.
C[C@H](CO)N1C[C@H](C)[C@@H](CN(C)C(=O)Nc2cccc3ccccc23)Oc2ccc(NS(=O)(=O)c3ccc(Cl)cc3)cc2C1=O was read as ROS inducer -5.
`c1ccc(OCc2nc3c4c5c(sc4ncn3n2)CCCC5)cc1` gave ROS inducer 13.
`C=C1C(=O)O[C@@H]2[C@H]3C(CO[C@@H]4O[C@H](CO)[C@@H](O)[C@H](O)[C@H]4O)=CC(=O)C3=C(C)CC[C@@H]12` gave ROS inducer -9.
For COCC(=O)Nc1sc2c(c1C(=O)OC)C(C(=O)OC)CC2 (centres undefined) the results were ROS inducer 24.
`C[C@@H]1CN([C@@H](C)CO)C(=O)c2cccc(NS(=O)(=O)c3ccccc3)c2O[C@@H]1CN(C)C(=O)Nc1ccc2c(c1)OCO2` gave ROS inducer -10.
Screening Cc1ccc(CSc2nnc(-n3c(=O)c(C#N)cc4c(=O)n5ccccc5nc43)s2)cc1 returned ROS inducer 189*.
